# Screening results from PubChem BioAssay.
# AI-2 QS mod: Vibrio harveyi AI-2 quorum sensing modulators, primary screen, JMH597 strain, luminescence/OD600 ratio; Vibrio harveyi JMH597 AI-2 luminescence/OD600 ratio, 9 h; hits give low values; strain lacks LuxN and CqsS sensors; 0 = neutral-control median; activity change, % at 7.5 µM; actives 0.4% (n = 300,000); in the data active = activity change below about -75%, passing the limit was not always enough;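 note: luminescence divided by OD600 gain over 9 h not by final OD600 alone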
# GRIN3A LBD mod: binders of NR3A ligand-binding domain, primary screen, biophysical, differential scanning fluorimetry, uHTS; NR3A LBD differential scanning fluorimetry, Tm shift; 0% = protein alone, 100% = glycine-bound protein; actives 2.5% (n = 340,000); Tm shift relative to glycine control, % at 25 µM; Glutamate receptor ionotropic, NMDA 3A (GRIN3A) ligand-binding domain; AID 1259313, 2017;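 active = melting temperature shift of at least 10% of the positive control shift, at one fixed dose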
# AHR act: AHR activators, primary screen, cell-based, luminescence, luciferase reporter, human. Aryl hydrocarbon receptor (Homo sapiens), P35869. AHR-responsive luciferase reporter cells. activation, % at 5 µM. actives 2.5% (n = 320,000); in the data active = activation above about 47%;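 note: 0% = vehicle wells and 100% = reference agonist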
# Target sequence (P35869 whole entry, looked up): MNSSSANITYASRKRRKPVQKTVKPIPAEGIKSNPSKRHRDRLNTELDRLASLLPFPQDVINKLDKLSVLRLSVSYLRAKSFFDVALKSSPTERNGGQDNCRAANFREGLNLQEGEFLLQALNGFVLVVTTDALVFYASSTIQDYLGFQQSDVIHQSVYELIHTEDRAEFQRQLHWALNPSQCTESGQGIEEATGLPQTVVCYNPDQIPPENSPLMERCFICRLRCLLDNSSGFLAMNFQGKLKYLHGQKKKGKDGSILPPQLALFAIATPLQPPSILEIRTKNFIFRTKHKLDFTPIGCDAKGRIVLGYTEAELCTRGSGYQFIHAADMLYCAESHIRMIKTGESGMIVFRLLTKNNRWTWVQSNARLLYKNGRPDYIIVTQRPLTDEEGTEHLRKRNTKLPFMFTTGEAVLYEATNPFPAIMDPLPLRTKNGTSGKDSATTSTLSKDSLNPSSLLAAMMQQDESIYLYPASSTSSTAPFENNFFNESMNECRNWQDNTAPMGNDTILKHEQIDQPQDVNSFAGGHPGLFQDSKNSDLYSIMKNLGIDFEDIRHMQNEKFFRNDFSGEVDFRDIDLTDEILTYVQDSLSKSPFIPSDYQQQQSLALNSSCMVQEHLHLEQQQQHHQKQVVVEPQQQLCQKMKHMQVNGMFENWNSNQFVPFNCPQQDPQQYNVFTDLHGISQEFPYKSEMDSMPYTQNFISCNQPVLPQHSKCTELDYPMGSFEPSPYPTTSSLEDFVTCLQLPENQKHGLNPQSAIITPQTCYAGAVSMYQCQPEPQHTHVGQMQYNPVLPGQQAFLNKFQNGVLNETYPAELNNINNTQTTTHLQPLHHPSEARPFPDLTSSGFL
# NTR1 ag: agonists of human NTR1, primary screen, imaging, U2OS cells, beta-arrestin-GFP, high content; Neurotensin receptor type 1 (Homo sapiens), P30989; NTR1-U2OS beta-arrestin-GFP spot imaging, agonist mode; activation, % at 20 µM; actives 0.17% (n = 330,000); AID 493036, 2011;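 active = activation at or above 40% of the spot to cytoplasm intensity ratio, with at least 20 cells analyzed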;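 note: 0% = DMSO without peptide and 100% = 100 nM NTR1 peptide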
# H9c2 protect: cardioprotection against H2O2-induced cell death, primary screen, uHTS, H9c2 cells, ATPLite luminescence | H9c2 cardiomyocytes, H2O2 injury protection, 2 h | protection from H2O2 cell death, % at 20 µM | actives 0.63% (n = 360,000) | AID 588492, 2011;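 active = compounds giving at least 50% protection of heart cells from peroxide-induced death in the single-dose screen, raw or plate-pattern-corrected value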;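 note: 0% = DMSO wells with peroxide and 100% = DMSO wells without peroxide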
# SUMO Mot1 rescue: yeast Mot1-301 growth rescue at high temperature, primary screen, SUMOylation pathway inhibitor project, S. cerevisiae, ATP luminescence, 38.5C; S. cerevisiae Mot1-301 growth rescue; percent above DMSO median, 100 means doubled; growth rescue, % at 18.8 µM; actives 1% (n = 320,000); AID 2716, 2010;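 active = every valid replicate shows activation above 250% relative to neutral control wells; inactive = the rest, any valid replicate at or below 250%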;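 note: OY570 slx delta 5 strain wells were the positive control but not used for scaling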
# Starred values were filed as active, the others as inactive; . = not tested or not shown; ! = repeats disagree. Shown are actives, neighbours in structure and some others; about 6.2% of the full set was active somewhere.
SMILES,AI-2 QS mod,GRIN3A LBD mod,AHR act,NTR1 ag,H9c2 protect,SUMO Mot1 rescue
O=C(NC(Cc1ccccc1)C(=O)N1CCCCC1)c1ccccc1 (stereo not given),13,0,0,1,-4,-8
COc1ccccc1/C=C\C(=O)NCC(=O)N/N=C/c1ccc(O)cc1O,-18,-3,14,1,52*,-4
COc1ccc(O)c(/C=N/NC(=O)c2c(C)nnn2-c2nonc2N)c1,7,8,-4,0,55*,4
CC1=C(C(=O)OCCCBr)C(c2ccc3c(c2)OCO3)NC(=O)N1 (stereo not given),0,-1,4,1,10,2
CCOC(=O)c1cc(-c2ccc(C)o2)nn1CCC#N,26,1,1,1,8,347*
O=C(Nc1ccc2c(c1)OCO2)c1ccc(Cl)c(S(=O)(=O)N2CCOCC2)c1,22,18*,40,0,5,-14
O=[N+]([O-])c1cc(-c2ccccc2)cc([N+](=O)[O-])c1O,.,-7,.,.,-19,.
CCOc1ccccc1CNC(=O)c1ccc(NC(=O)C2=CSCCO2)cc1,10,-1,-1,1,-2,11
Cc1cccc(Nc2nc(N)nc(-c3oc4ccccc4c3C)n2)c1,16,4,-7,17,0,8
CCOc1cc(/C=C(/C#N)c2nc3ccccc3[nH]2)ccc1OCc1ccc(C(=O)O)o1,13,-4,16,0,9,-1
O=C(COc1ccc(Cl)cc1)Nc1nnc(-c2ccc3c(c2)CCCC3)o1,18,-1,27,8,27,3
COc1cc(C(=O)N/N=C/c2sc(N3CCOCC3)nc2-c2ccccc2)cc(OC)c1OC,13,-3,-1,2,66*,62
Nc1cc2c(cc1Cl)-c1ccccc1C2=NO,.,34*,.,.,-10,.
COc1ccccc1NC(=S)N(Cc1ccco1)Cc1cc2cc(C)ccc2[nH]c1=O,16,-4,71*,6,10,-9
O=C(N/N=C/c1cccnc1)c1ccc(Cl)c(Cl)c1,-2,14*,18,-1,-2,33
CCCSc1nsc(NC(=O)Nc2ccc(F)cc2F)n1,-41,14*,9,16,-17,-23
O=[N+]([O-])CC(=Nc1ccc(Cl)cc1)N/N=C\c1oc(O)c2ccccc12,19,-3,95*,2,1,30
CCN1CCN(C2=C(NS(=O)(=O)c3ccc(NC(C)=O)cc3)C(=O)c3ccccc3C2=O)CC1,14,15*,6,0,-6,-9
CC(C)(C)c1ccc(O)c(N)c1,18,.,48*,1,.,-3
Cc1nnc(SCc2cccc3ccccc23)s1,0,-2,21,-1,-7,57
CC(CCc1ccccc1)NC(=O)C(=O)c1c[nH]c2ccccc12 (stereo not given),13,-1,12,2,-4,-30
COCCOc1ccc(C(F)(F)F)cc1NC(=O)COC(=O)c1cc[n+]([O-])cc1,11,-1,4,1,-3,-13
O=C(NCC(c1ccco1)N1CCCC1)c1cccc(S(=O)(=O)Nc2ccc(F)cc2)c1 (stereo not given),.,-5,-2,-2,-3,6
O=C(O)CC(C(=O)Nc1ccc(Cl)cc1)N1CCCCCC1 (stereo not given),-5,2,1,-1,0,-11
NC(=O)c1cc([N+](=O)[O-])c(Cl)cc1NCc1ccccn1,.,-1,67*,3,-7,-13
SMILES,AI-2 QS mod,GRIN3A LBD mod,AHR act,NTR1 ag,H9c2 protect,SUMO Mot1 rescue
CCC(C)c1ccc(NC(=O)Nc2cccnc2)cc1 (stereo not given),-6,-3,79*,2,-13,-6
CC1C/C(=N/NC(=O)c2ccc(CSc3nc4ccccc4[nH]3)cc2)CC(C)(C)C1 (stereo not given),9,-7,1,1,5,1
Cc1cc(Cl)ccc1NC(=O)COC(=O)c1c(C)noc1C,.,-1,2,-2,3,1
CC(=O)N1CCN(C(=O)CCc2nc3ccccc3c(=O)[nH]2)CC1,30,-1,3,-1,61*,-13
CN(C)S(=O)(=O)c1cc(NC(=O)[C@H](Cc2ccccc2)N2C(=O)c3ccccc3C2=O)ccc1Cl,5,-6,71*,1,-3,8
O=c1cc(CSc2nnc(Nc3ccccc3)s2)nc2sccn12,.,0,57*,2,32,5
CC(=O)/C(N=Nc1cc(C)ccc1O)=C(\C)O,13,-1,56*,0,2,-7
Cc1cc(Br)cn2c(Cc3cccc(F)c3)c(C3CCCCC3)nc12,.,.,.,.,-3,.
O=C(/C=C/c1ccccc1Cl)NCCc1ccc(F)cc1,-2,14*,8,4,-1,2
CC(=O)C1=C(C)NC(SCC(=O)c2ccc(Cl)cc2Cl)=C(C#N)C1c1ccco1 (stereo not given),46,.,107*,19,-15,-20
O=C(Cn1nc(-c2ccccc2)c2ccccc2c1=O)Nc1ccc(O)cc1,2,0,-1,4,-1,3
O=C(NC1CCS(=O)(=O)C1)c1cccc(Cl)c1 (stereo not given),10,0,0,3,0,-20
CCOC(=O)c1ccc(N2CCN(c3ccccc3F)CC2)c(NC(=O)Nc2cccc(OC)c2)c1,-4,11*,7,0,6,-4
CCNC(=O)NC(=O)COC(=O)c1cccc(S(=O)(=O)N2CC3(C)CC2CC(C)(C)C3)c1 (stereo not given),0,3,1,1,-6,-9
O=C1CSC(=S)N1Cc1cccs1,.,-3,.,.,-2,.
COC(=O)C[C@H]1C[C@H]2c3cc(NS(=O)(=O)c4cccc(OC)c4)ccc3O[C@H]2[C@@H](CO)O1,.,.,.,.,-1,.
COC(=O)c1cc(NC(=O)CN(C)C2CCS(=O)(=O)C2)cc(C(=O)OC)c1 (stereo not given),.,0,0,0,-7,-8
COc1ccc(C2/C(=C(/O)c3ccc4c(c3)CC(C)O4)C(=O)C(=O)N2CCCn2ccnc2)cc1OC (stereo not given),.,3,.,.,-2,.
O=C(Nc1cc(=O)c2ccccc2o1)N1CCOCC1,13,-1,2,0,15,5
Cc1ccc(S(=O)(=O)N[C@H](C(=O)OCC(=O)NC(=O)C2CCCCC2)C(C)C)cc1,.,23*,1,-1,5,9
